Source: PubChem
A selection: hits, their analogues and other compounds. The true share with any hit is near 8.3%.
BCR signal inh – qHTS Assay to Find Inhibitors of Chronic Active B-Cell Receptor Signaling; ABC-DLBCL IkBa-CBG/CBR reporter, luminescence ratio, 4 h; hit rate 0.05% among 340,000; Potency, µM (doses to about 46.1 µM), actives largely listed as inhibitors; active means well fitted inhibition curve with a large enough effect in the signal ratio, with a control signal flat, not every such curve was filed as active; inconclusive means small, poorly fitted or top-dose-only effect, or effect the other way, or a change in a side signal; the % refers to the signal ratio
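Compounds up to 46 uM were incubated four hours with TMD8 cells whose green CBG68 luciferase is fused to IkappaBalpha; red CBR luminescence normalised the signal, and concentration-effect curves were fitted to fusion, red and ratio data.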
Gal4-VP16 FLuc – VP16 counterscreen qHTS for inhibitors of ROR gamma transcriptional activity; Drosophila S2 Gal4-VP16 UAS-luciferase, luminescence, 20 h; AID 2546, 2010; hit rate 3.5% among 310,000; Potency, µM (top dose mostly 53.6 µM), most hits filed as inhibitors;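 further: Gal4-VP16 expression switched on by copper sulfate through the metallothionein promoter; nearly all actives have a fitted effect of over 50% in size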
RORg inh – qHTS for inhibitors of ROR gamma transcriptional activity. Drosophila S2 Gal4-RORgamma UAS-luciferase reporter, 20 h. Potency, µM (doses to about 53.6 µM), most hits filed as inhibitors. hit rate 5.4% among 310,000. AID 2551, 2010; further: nearly all actives have a fitted effect of over 60% in size
Target sequence (P51450 whole entry, looked up, the tested form may be a part): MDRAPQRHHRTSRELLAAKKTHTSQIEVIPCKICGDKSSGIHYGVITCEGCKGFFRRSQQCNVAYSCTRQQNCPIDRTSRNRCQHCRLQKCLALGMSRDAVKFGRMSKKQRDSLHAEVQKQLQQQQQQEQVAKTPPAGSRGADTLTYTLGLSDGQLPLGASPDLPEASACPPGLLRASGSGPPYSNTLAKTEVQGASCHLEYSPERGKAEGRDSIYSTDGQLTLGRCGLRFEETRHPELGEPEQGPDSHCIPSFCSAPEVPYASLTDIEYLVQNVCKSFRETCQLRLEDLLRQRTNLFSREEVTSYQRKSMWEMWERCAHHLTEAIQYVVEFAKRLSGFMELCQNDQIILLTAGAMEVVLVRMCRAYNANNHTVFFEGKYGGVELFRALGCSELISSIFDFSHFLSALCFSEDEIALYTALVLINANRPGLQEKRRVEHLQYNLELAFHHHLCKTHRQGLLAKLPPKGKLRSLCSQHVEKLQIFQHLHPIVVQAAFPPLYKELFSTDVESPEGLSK
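Read-out: Photinus luciferase luminescence; inhibitors lower reporter signal. Insect Schneider cells with Gal4-ROR gamma fusion under metallothionein promoter, UAS reporter; 700 uM final copper sulfate induction, 20 hr, ambient temperature.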
Giardia killer – Small Molecules that selectively kill Giardia lamblia: qHTS. Giardia lamblia trophozoite viability. activity change, % at 7.66 µM, hits read low. hit rate 0.15% among 340,000. AID 540267, 2011; in the data active means activity change below about -80%; inconclusive means between about -30% and that limit;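 further: parasites exposed to compound for two days anaerobically before the ATP read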
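Trophozoites 100 cells/well + cpd; 48 hrs, 37 deg C, anaerobic. ATPLite 1-Step added, 15-30 min RT, luminescence read (ATP-based viability).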
SW480 rereplic – A quantitative high throughput screen for small molecules that induce DNA re-replication in SW480 colon adenocarcinoma cells | SW480 DNA re-replication, Hoechst DNA content imaging, 48 h | Potency, µM (titrated, usually from 46.1 µM), hits mostly activators | hit rate 1.8% among 340,000 | AID 624297, 2012; further: nearly all actives have a fitted effect of over 55% in size
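250 cells/well; 23 nL cpd via pin tool; 48 hr, 37 C, 5% CO2; Hoechst 40 min; imager read of total nuclear intensity, ex 405/em 500-530 nm.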
MCF10A rereplic – A quantitative high throughput screen for small molecules that induce DNA re-replication in MCF 10a normal breast cells. MCF 10A DNA re-replication, Hoechst nuclear intensity, 48 h. Potency, µM (titrated, usually from 46.1 µM), hits mostly activators. hit rate 2.9% among 350,000. AID 624296, 2012; further: nearly all actives have a fitted effect of over 50% in size
A number is an active result; [ ] = another dose, or the depositor's remark. Unless noted, the call rests on the fitted dose curve; in most records, active means well fitted curve in the direction sought with a large enough effect; inconclusive means small, poorly fitted or top-dose-only effect, or another doubt; inactive means no such curve, though single readings can be large; an effect the other way counts as inactive or inconclusive.

For S=C(NC1CCCCC1)NN1CCCCCC1 the results were Giardia killer inactive, SW480 rereplic inactive and MCF10A rereplic inactive.
For Cc1ccc(-c2n[nH]c(=S)n2Cc2ccccc2)cc1 the results were BCR signal inh inactive, Gal4-VP16 FLuc 6.31µM, RORg inh 2.82µM, Giardia killer inactive, SW480 rereplic inconclusive and MCF10A rereplic inactive.
Screening C/C(=N\NC(=O)c1nnn(-c2nonc2N)c1-c1ccccc1)c1ccccc1O returned BCR signal inh inactive, Gal4-VP16 FLuc 6.31µM, RORg inh 1.78µM, Giardia killer inactive, SW480 rereplic 0.82µM and MCF10A rereplic 14.6µM.
Screening Cc1cc(=O)[nH]c(-c2ccc(Cl)cc2)n1 returned BCR signal inh inconclusive, Gal4-VP16 FLuc inactive, RORg inh inactive, Giardia killer inactive, SW480 rereplic inconclusive and MCF10A rereplic inconclusive.
`COc1ccc(C(=O)Nc2ccccc2C(=O)N/N=C/c2cccc3ccccc23)cc1` gave BCR signal inh inactive, Gal4-VP16 FLuc 0.79µM, RORg inh 1µM, Giardia killer -95, SW480 rereplic inactive and MCF10A rereplic inactive.
`O=C(N/N=C/c1ccccc1O)c1cc(=O)[nH]c2ccccc12` gave BCR signal inh inconclusive, Gal4-VP16 FLuc inconclusive, RORg inh 7.9µM, SW480 rereplic inconclusive and MCF10A rereplic inconclusive.
For CCn1c(-c2ccccc2O)n[nH]c1=S the results were BCR signal inh inactive, Gal4-VP16 FLuc inactive, RORg inh 12.6µM, Giardia killer inactive, SW480 rereplic inactive and MCF10A rereplic inactive.
C/C(CS(=O)(=O)c1ccccc1)=N\O was read as BCR signal inh inactive, Gal4-VP16 FLuc inactive[10 µM], RORg inh inactive, Giardia killer inactive, SW480 rereplic inactive and MCF10A rereplic inactive.
For CC1CC(C)(C)NC(=S)N1CC(=O)N1CCN(Cc2ccccc2)CC1 (stereo not drawn) the results were BCR signal inh inactive, Gal4-VP16 FLuc inactive, RORg inh inactive, Giardia killer inactive, SW480 rereplic inactive and MCF10A rereplic inactive.
For COc1ccc(/C=N/Nc2nc(C)cc(-c3ccccc3)n2)c(OC)c1 the results were BCR signal inh inactive, Gal4-VP16 FLuc 11.2µM, RORg inh 10µM, Giardia killer inactive, SW480 rereplic inactive and MCF10A rereplic inactive.
`CCn1cnc2c1c(=O)n(CC(=O)NCC(F)(F)F)c(=O)n2Cc1ccccc1` gave BCR signal inh inactive, Gal4-VP16 FLuc inactive, RORg inh inactive, Giardia killer inactive, SW480 rereplic inactive and MCF10A rereplic inconclusive.
For CCOC(=O)C1CCCN(S(=O)(=O)c2ccc3c4c(cccc24)C(=O)N3CC)C1 (stereo not drawn) the results were BCR signal inh inactive, Giardia killer inactive, SW480 rereplic 7.3µM and MCF10A rereplic inactive.
OCC[C@H]1C[C@H](O)[C@@H](O)[C@]2(CCCc3ccccc3O2)O1 was read as BCR signal inh inactive, Giardia killer inactive, SW480 rereplic inactive and MCF10A rereplic inactive.
Screening Cc1[nH]nc(-c2ccc(OCc3cnn(-c4ccccc4)c3)c(C)c2O)c1Oc1ccccc1 returned BCR signal inh inconclusive, Gal4-VP16 FLuc inconclusive, RORg inh 7.9µM, Giardia killer inactive, SW480 rereplic inconclusive and MCF10A rereplic 16µM.
For CC(=C/c1ccccc1)/C=N/NC(=O)c1ccccn1 the results were BCR signal inh inconclusive, Gal4-VP16 FLuc 10µM, RORg inh 8.9µM, Giardia killer inactive, SW480 rereplic inactive and MCF10A rereplic inactive.
For COCCCN1C(=O)C2C(C(=O)Nc3cc(C)cc(C)c3)C3C=CC2(O3)C1C(=O)NC1CCCCC1 (stereo not drawn) the results were BCR signal inh inactive, Gal4-VP16 FLuc inactive, RORg inh inactive, Giardia killer inactive, SW480 rereplic inactive and MCF10A rereplic inactive.
